In the library only some 5.7% were active in any assay of this set; here they are far more common.
ATXN2 expr inh – Primary qHTS for Inhibitors of ATXN expression; HEK-293 ATXN2-luciferase reporter, luminescence, 24 h; Potency, µM (top dose mostly 57 µM), most hits filed as inhibitors; actives 0.72% (n = 360,000); AID 1745845, 2022; note: nearly all actives have a fitted effect of over 55% in size
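qHTS (up to 57 uM final) was run with 24 h compound exposure of reporter cells at 37 °C. Each well was multiplexed: SteadyGlo luminescence measured ATXN2-luciferase expression after a fluorogenic Gly-Phe-AFC viability readout (25 uM final).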
TGFb SMAD3 inh – qHTS for Inhibitors of TGF-b; HepG2 CAGA-GFP TGF-b/SMAD3 reporter, GFP fluorescence, 18 h; TGF-beta stimulated, 500 pg/mL final; Potency, µM (doses to about 46.1 µM), hits mostly inhibitors; actives 1.2% (n = 410,000); AID 588855, 2011; note: nearly all actives have a fitted effect of over 65% in size
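TGF-beta reporter screen: HEPG2 CAGA-GFP, 1% FBS, 500 pg/mL TGF-beta final, 18 h; per-cell GFP summed per well; curves fitted and categorized by class.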
HepG2 viability – qHTS for Inhibitors of TGF-b: Cytotox Counterscreen. HepG2 CAGA-GFP viability, ATP luminescence, 18 h. Potency, µM (series often up to 46.1 µM), actives largely listed as cytotoxic. actives 0.76% (n = 410,000). AID 588856, 2011
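HepG2 CAGA-GFP cells (1000/well, DMEM with 1% FBS) received compound, then TGF-beta at 500 pg/mL final, and were incubated 18 hours at 37 degrees C. Viability was read by CellTiter-Glo luminescence. Media-only wells were set as complete cell-killing and DMSO as no toxicity.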
IL-1B inflam inh – qHTS for Inhibitors of Inflammasome Signaling: IL-1-beta AlphaLISA Primary Screen; THP-1 LPS/ATP IL-1B secretion, AlphaLISA, 16 h; stronger effect = lower value; activity change, % at 57.5 µM; actives 4.7% (n = 360,000); AID 743279, 2014; in the data active = activity change below about -50%; inconclusive = mostly about -30% to -49%
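Secreted IL-1B measured by AlphaLISA bead assay after 16 h compound exposure of THP-1 cells; compounds (final up to 57.5 uM) added 1 h before LPS (250 ng/mL) and ATP (1.25 mM) stimulation; lower signal means less secretion.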
ATXN viability – Viability Counterscreen for Primary qHTS for Inhibitors of ATXN expression; S2 cells (HEK-293 line with an ATXN2-luciferase reporter) viability, CellTiter-Fluor protease fluorescence, 24 h; Potency, µM (doses to about 56.7 µM), actives largely listed as cytotoxic; actives 0.49% (n = 400,000); AID 651635, 2014; note: nearly all actives have a fitted effect of over 40% in size
Large screens that a line does not name were inactive. Unless noted, calls come from the whole dose curve; as a rule, active = well fitted curve in the direction sought with a large enough effect; inconclusive = small, poorly fitted or top-dose-only effect, or another doubt; inactive = no such curve, though single readings can be large; an effect the other way counts as inactive or inconclusive.

Cc1ccc(Cc2c(C)nc3nc(SCC(=O)NCCCN4CCCCC4)nn3c2C)cc1	IL-1B inflam inh -62
CCOC(=O)c1c(N2C(=O)C=CC2=O)sc(C)c1C	ATXN2 expr inh inconclusive, TGFb SMAD3 inh 16µM, IL-1B inflam inh -96, ATXN viability inconclusive
COc1ccc2c(c1)c1c(c(=O)n(Cc3ccccc3)c(=O)n1Cc1cc(C)ccc1C)n2C	none (no result: IL-1B inflam inh)
COc1ccc(N2CC(NC(=O)C(c3ccccc3)c3ccccc3)CC2=O)cc1OC (centres undefined)	none (no result: IL-1B inflam inh)
C[C@]12c3[nH]c4ccccc4c3CCN1C(=O)C(CC(=O)NCc1cccc(C(F)(F)F)c1)C[C@@H]2C(=O)N1CCCCC1 (some centres undefined)	TGFb SMAD3 inh 11µM, IL-1B inflam inh -66, ATXN viability inconclusive
C=CCCn1c(Cl)c(C#N)sc1=O	none (no result: ATXN2 expr inh, IL-1B inflam inh, ATXN viability)
CCn1cc(CN2CCOc3ccc(C(O)C4CCCCC4)cc3C2)c(C)n1 (centres undefined)	none (no result: ATXN2 expr inh, TGFb SMAD3 inh, HepG2 viability, IL-1B inflam inh)
O=Nc1ccc(NO)c2ccccc12	TGFb SMAD3 inh 12.6µM (no result: ATXN2 expr inh)
Cc1cccc(CSc2nc(N)c(C#N)c(-c3cccs3)c2C#N)c1	IL-1B inflam inh -54 (no result: ATXN2 expr inh, ATXN viability)
CCOC(=O)N1CCN(c2nc(-c3cccs3)nc3ccccc23)CC1	ATXN2 expr inh inconclusive, TGFb SMAD3 inh inconclusive, IL-1B inflam inh inconclusive
O=C1N(c2ccccc2C(F)(F)F)O[C@]1(c1ccccc1)C1CCCC1	ATXN2 expr inh inconclusive, TGFb SMAD3 inh inconclusive
COc1cccc(CNC2CCCCCCC2)c1OC	none
COC(=O)c1ccc(NC(C)=O)cc1OC	none (no result: TGFb SMAD3 inh, HepG2 viability, IL-1B inflam inh)
COc1cc(/C=C2\CCc3ccccc3C2=O)cc(OC)c1OC	TGFb SMAD3 inh inconclusive, IL-1B inflam inh -101
CCCNC(=O)C1(C)CCCN(Cc2ccccc2-c2ccccc2)C1 (centres undefined)	none
COc1cc(/C=C2/CCc3ccccc3C2=O)cc(OC)c1OC	IL-1B inflam inh -99
CN(C(=O)COC(=O)c1cnc(Cl)c(Cl)c1)C1CCCCC1	IL-1B inflam inh -96
O=C(Cn1cnc2cc([N+](=O)[O-])ccc2c1=O)Nc1cccc(S(=O)(=O)N2CCCCC2)c1	IL-1B inflam inh -55
COc1cccc(/C=N/NC(=O)c2cc(-c3ccccn3)nc3ccccc23)c1O	ATXN2 expr inh 5µM, ATXN viability inconclusive
CCc1noc(C)c1C(=O)Nc1nc(-c2ccc(OC)c(OC)c2)cs1	ATXN2 expr inh inconclusive, IL-1B inflam inh inconclusive, ATXN viability inconclusive
CC1(C)Oc2cc(N)c([N+](=O)[O-])cc2O1	none
Cc1ccc(C(=O)Nc2cccc([N+](=O)[O-])c2)cc1S(=O)(=O)Nc1ccc(NC(=O)c2ccccc2)cc1	ATXN viability inconclusive
Oc1ccccc1-c1nc(NCc2ccccc2)c2ccccc2n1	none
CCCCOc1ccc(C(=O)N/C(=C/c2cccc([N+](=O)[O-])c2)C(=O)O)cc1	IL-1B inflam inh -61.8
Clc1ccc(/C=C/c2ccnc3ccccc23)c(Cl)c1	TGFb SMAD3 inh inconclusive (no result: ATXN2 expr inh, IL-1B inflam inh, ATXN viability)
Cc1c(Cl)ccc2sc(N3CCN(C(=O)CS(=O)(=O)c4ccccc4)CC3)nc12	ATXN2 expr inh 20µM, TGFb SMAD3 inh 10µM, ATXN viability inconclusive (no result: IL-1B inflam inh)
CCCN(CCC)C(=O)Cn1c(SCc2cccc(F)c2)nc2cccnc21	none (no result: ATXN2 expr inh, IL-1B inflam inh, ATXN viability)
COc1ccc(OC)c(Nc2cc(C)nc3ccc(C)cc23)c1	ATXN2 expr inh inconclusive, TGFb SMAD3 inh inconclusive, IL-1B inflam inh -77, ATXN viability inconclusive
O=C(NCc1ccccc1C(F)(F)F)c1cccc2c1C(=O)c1ccc(N3CCC(N4CCCCC4)CC3)cc1S2(=O)=O	ATXN2 expr inh 28µM, IL-1B inflam inh -103, ATXN viability inconclusive
COc1ccc2cc1Oc1ccc(cc1)CC1c3c(cc(OC)c4c3Oc3cc5c(cc3O4)CCNC5C2)CCN1C (centres undefined)	ATXN2 expr inh 10.6µM, TGFb SMAD3 inh 10µM, ATXN viability 8.44µM
CCNC(=S)Nc1ccc(OCC)cc1	none
CCc1nc2ccc(C(=O)N3CCN(S(=O)(=O)CC)CC3)cn2c1N(C)CCC(C)C	HepG2 viability 3.2µM
CCCCNc1nc(NCc2ccccc2)nc2ccccc12	ATXN2 expr inh 22µM, IL-1B inflam inh -110, ATXN viability 32µM (no result: TGFb SMAD3 inh, HepG2 viability)
O=C(Nc1ccc(Br)cc1)NC1CCCCCCC1	TGFb SMAD3 inh inconclusive, IL-1B inflam inh -90
O=C(CSc1ccccc1)Nc1ccc(-c2nc3ccccc3[nH]2)cc1	TGFb SMAD3 inh inconclusive, HepG2 viability 15.8µM
CC1CCCCN1S(=O)(=O)c1ccc(C(=O)N(CCCN(C)C)c2nc3ccc(Br)cc3s2)cc1 (centres undefined)	ATXN2 expr inh inconclusive, TGFb SMAD3 inh inconclusive, IL-1B inflam inh -105 (no result: ATXN viability)
COc1ccc(-n2c(CCc3ccccc3)nnc2SCC(=O)NCc2ccccc2)cc1	IL-1B inflam inh -51.8
COc1cc(NC(=O)c2ccc([N+](=O)[O-])o2)ccc1NC(=O)c1ccco1	TGFb SMAD3 inh 1.1µM (no result: ATXN2 expr inh)
O=c1cc(O)c2c([nH]1)CCC2	none (no result: ATXN2 expr inh, IL-1B inflam inh, ATXN viability)
COc1ccc(NC(=O)c2cc(-c3cc(C)cc(C)c3O)n[nH]2)cc1Cl	TGFb SMAD3 inh inconclusive, IL-1B inflam inh -78.8 (no result: ATXN2 expr inh, ATXN viability)
